PubChem BioAssay (EPA / NIEHS)
The source made the active and inactive calls. The calls were made as follows: active = hit-call score of the fitted dose curve at least 0.9, where 1 is the maximum; inactive = score below 0.9.

Molecular target: Aryl hydrocarbon receptor (Homo sapiens) (UniProt P35869)
Assay: ATG_Ahr_CIS: Attagene CIS-FACTORIAL HepG2 Assay for human Aryl Hydrocarbon Receptor (Ahr) (AID 2282930)
Conditions: HepG2 AhR cis-factorial reporter transcription; actives raise or lower the signal
Protocol: ATG_CIS is a cell-based, multiplexed-readout assay that uses HepG2, a human liver cell line, with measurements taken at 24 hours after chemical dosing in a 24-well plate.ATG_Ahr_CIS is one of 52 assay component(s) measured or calculated from the ATG_CIS assay. It is designed to make measurements of mRNA induction, a form of inducible reporter, as detected with fluorescence intensity signals by Reverse transcription polymerase chain reaction (RT-PCR) and Capillary electrophoresis technology.Data from the assay component ATG_Ahr_CIS was analyzed into 1 assay endpoint. This assay endpoint, ATG_Ahr_CIS, was analyzed with bidirectional fitting relative to DMSO as the negative control and baseline of activity. Using a type of inducible reporter, measures of mRNA for gain or loss-of-signal activity can be used to understand the reporter gene at the transcription factor-level as they relate to the gene AHR. Furthermore, this assay endpoint can be referred to as a primary readout, because this assay has produced multiple assay endpoints where this one serves a reporter gene function. To generalize the intended target to other relatable targets, this assay endpoint is annotated to the dna binding intended target family, where the subfamily is basic helix-loop-helix protein.
Human liver HepG2 cells are transiently transfected with multiple reporter transcription units (MRTUs) in 6-well plates using FuGene 6 reagent (Roche; 3 ml FuGene/1 mg DNA). The MRTU constructs are regulated by a cis-regulating element (promoter). […] A major difference between the CIS and TRANS system is that in CIS activities of endogenous TFs are measured, whereas the TRANS assay evaluates changes in activities of exogenous, chimeric NR-Gal4 proteins. […] At the end of 24 hour incubation, total RNA was isolated using TriZol reagent (Invitrogen). The isolated RNA is then reverse-transcribed using oligo(dT) primer and Mo-MLV reverse transcriptase (Invitrogen) with DNAse I (Ambion) treatment for 30 min. The one-tenth of the produced cDNA was amplified by PCR using Taq DNA polymerase (Invitrogen) and two reporter sequence-specific primers. The PCR products were fluorescently labeled by primer extension with 6-arboxyfluorescein (6-FAM) 5'-labeled reporter sequence-specific primer (2 min at 95 C, 20 s at 68 C and 10 min at 72 C) and these products were digested with 5U of HpaI (New England Biolabs) for 2h at 37 C. […] The raw capillary electrophoresis data was processed using Attagraph software (Attagene).

Chain of Aryl hydrocarbon receptor (Homo sapiens) (P35869 whole entry, looked up): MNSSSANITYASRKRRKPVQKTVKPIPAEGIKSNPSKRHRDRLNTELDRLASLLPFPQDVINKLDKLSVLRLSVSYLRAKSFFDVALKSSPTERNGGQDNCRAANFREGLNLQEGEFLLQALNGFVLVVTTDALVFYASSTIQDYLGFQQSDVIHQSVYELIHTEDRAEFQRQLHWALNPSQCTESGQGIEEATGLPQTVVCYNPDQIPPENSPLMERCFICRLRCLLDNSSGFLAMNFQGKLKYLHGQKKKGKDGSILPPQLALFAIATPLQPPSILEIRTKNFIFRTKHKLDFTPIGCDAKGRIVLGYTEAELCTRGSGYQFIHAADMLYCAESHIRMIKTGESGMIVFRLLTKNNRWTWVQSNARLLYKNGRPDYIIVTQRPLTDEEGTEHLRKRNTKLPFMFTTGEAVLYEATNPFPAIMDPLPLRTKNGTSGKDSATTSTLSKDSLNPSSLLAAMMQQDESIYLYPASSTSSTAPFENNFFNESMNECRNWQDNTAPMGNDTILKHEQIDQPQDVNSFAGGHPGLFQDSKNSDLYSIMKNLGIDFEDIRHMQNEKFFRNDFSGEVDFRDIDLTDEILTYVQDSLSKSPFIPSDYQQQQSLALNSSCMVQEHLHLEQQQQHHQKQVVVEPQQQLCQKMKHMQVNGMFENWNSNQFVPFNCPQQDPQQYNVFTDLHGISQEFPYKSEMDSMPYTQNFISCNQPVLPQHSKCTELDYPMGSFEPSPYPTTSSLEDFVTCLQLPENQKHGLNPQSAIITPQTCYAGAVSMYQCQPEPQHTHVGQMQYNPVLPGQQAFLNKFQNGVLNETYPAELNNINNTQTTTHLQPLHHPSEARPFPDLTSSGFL

outcome, inactive:
C=CC(=O)OCCOC1C2CCC1C1CC=CC12 (stereo not given)
OCCCS
Cc1cccc(C(=O)O)c1
CCCCCCCC[N+](C)(CCCCCCCC)CCCCCCCC
CC(C)(Oc1ccc(C2CC2(Cl)Cl)cc1)C(=O)O (stereo not given)
CC(C)CCCCCOC(=O)CCS
CC(C)(C)c1n[nH]c(=O)n(N)c1=O
O=C(Nc1cccc(C(F)(F)F)c1)c1cc(Br)cc(Br)c1O
CCOC(=O)CC(C(C)=O)C(C)=O
CC(C)c1ccc2c(c1)CC[C@H]1[C@](C)(CN)CCC[C@]21C
Clc1nc2ccccc2s1
Cc1cc(=O)n(-c2ccccc2)n1C
OC1CCCC1
C=CC(=O)OCCC(=O)O
C=CCOc1c(Br)cc(Br)cc1Br
C=C(C)CCO
O=c1[nH]nc(-c2ccc([N+](=O)[O-])o2)o1
O=C1CCCCCN1SSN1CCCCCC1=O
CC(C)c1ccc(C#N)cc1
Cc1ccccc1C
CCC(C)C=O (stereo not given)
C/C=C\C/C=C/CCCCCCCCOC(C)=O
N[C@H]1C(O)O[C@H](CO)[C@H](O)[C@@H]1O (stereo not given in full)
CCCCC(CC)CCC(CC(C)C)OS(=O)(=O)O (stereo not given)
Cc1cc(C)c(C(=O)O)c(C)c1
CC(=O)OC(C)C
CCCc1ccc(OC)cc1
Nc1ccc(Cl)cc1Cl
C[C@]12CCC(=O)C=C1CC[C@@H]1[C@@H]2C(=O)C[C@@]2(C)[C@H]1CC[C@]2(O)C(=O)CO
NC(=O)OCC(COC(N)=O)c1ccccc1
NC(CO)(CO)CO
Cc1cc(O)c(Cl)c(C)c1Cl
C=COCCCC
C=CC(=O)OCC(Br)CBr (stereo not given)
CCCCCCCCCCC=CC#N

AC50, active:
C(=CC=Nc1ccccc1)C=CNc1ccccc1 10.1 µM
Cc1ccc(N/N=c2\c(=O)cc/c(=N/Nc3ccc(S(=O)(=O)O)cc3)c2=O)c(C)c1 9.18 µM
C=C(C)c1cccc(C(C)(C)N=C=O)c1 100 µM
C=C[Si](C)(C)O[Si](C)(C)C=C 100 µM
O=C(Cl)c1cc(C(=O)Cl)cc(C(=O)Cl)c1 77.5 µM
